The source made the active and inactive calls. Rule for the calls: active = hit-call score of the fitted dose curve at least 0.9, where 1 is the maximum; inactive = score below 0.9.
Assays:
[1] = ATG_GLI_CIS: Attagene CIS-FACTORIAL HepG2 Assay for human Zinc Finger Protein GLI1 (AID 2282945); settings: HepG2, Attagene cis-factorial reporter mRNA, GLI element; actives raise or lower the signal
In short: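 Transiently transfected HepG2 cells report endogenous transcription factor activity via cis-element-driven reporter units. After 24 h compound exposure, reporter mRNA was measured by RT-PCR with capillary electrophoresis; bidirectional fitting against DMSO baseline.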

[2] = ATG_ISRE_CIS: Attagene CIS-FACTORIAL HepG2 Assay for human Interferon Regulatory Factor 1 (IRF1) binding to an Interferon-Stimulated Response Element (ISRE) (AID 2282948); settings: HepG2 ISRE cis-reporter (Attagene), mRNA transcription readout; actives raise or lower the signal
In short: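 Multiplexed mRNA reporter readout in human liver HepG2 cells: cis-element-driven reporters transfected, compound added for 24 h, transcripts amplified, fluorescently labelled and sized by capillary electrophoresis; curve fitting bidirectional against DMSO.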

[3] = ATG_M_32_CIS: Attagene CIS-FACTORIAL HepG2 Assay for M32 Transcription Factor (Internal Marker) (AID 2282949); settings: HepG2 Attagene cis-factorial M32 reporter, mRNA; actives raise or lower the signal;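 note: background control marker of the multiplexed CIS panel rather than a real target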
In short: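 Using DMSO as baseline, bidirectional curve fits were applied to reporter mRNA signals. These came from transiently transfected HepG2 cells exposed for 24 h, with RNA analysed by RT-PCR, FAM primer extension, HpaI digestion and CE.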

[4] = ATG_M_06_CIS: Attagene CIS-FACTORIAL HepG2 Assay for M06 Transcription Factor (Internal Marker) (AID 2282950); settings: HepG2 Attagene CIS-FACTORIAL M06 internal marker reporter; actives raise or lower the signal
In short: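 Internal background marker within multiplexed cis-reporter HepG2 system. Cells transiently transfected, dosed 24 h; reporter mRNA measured by RT-PCR, HpaI digestion and capillary electrophoresis. Bidirectional fit relative to DMSO.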

[5] = target: Hypoxia-inducible factor 1-alpha (Homo sapiens) (UniProt Q16665); assay: ATG_HIF1a_CIS: Attagene CIS-FACTORIAL HepG2 Assay for human Hypoxia Inducible Factor 1 (HIF1A) (AID 2282951); settings: HepG2 Attagene cis-factorial HIF1a reporter transcription; actives raise or lower the signal
Hypoxia-inducible factor 1-alpha (Homo sapiens), sequence (Q16665 whole entry, looked up): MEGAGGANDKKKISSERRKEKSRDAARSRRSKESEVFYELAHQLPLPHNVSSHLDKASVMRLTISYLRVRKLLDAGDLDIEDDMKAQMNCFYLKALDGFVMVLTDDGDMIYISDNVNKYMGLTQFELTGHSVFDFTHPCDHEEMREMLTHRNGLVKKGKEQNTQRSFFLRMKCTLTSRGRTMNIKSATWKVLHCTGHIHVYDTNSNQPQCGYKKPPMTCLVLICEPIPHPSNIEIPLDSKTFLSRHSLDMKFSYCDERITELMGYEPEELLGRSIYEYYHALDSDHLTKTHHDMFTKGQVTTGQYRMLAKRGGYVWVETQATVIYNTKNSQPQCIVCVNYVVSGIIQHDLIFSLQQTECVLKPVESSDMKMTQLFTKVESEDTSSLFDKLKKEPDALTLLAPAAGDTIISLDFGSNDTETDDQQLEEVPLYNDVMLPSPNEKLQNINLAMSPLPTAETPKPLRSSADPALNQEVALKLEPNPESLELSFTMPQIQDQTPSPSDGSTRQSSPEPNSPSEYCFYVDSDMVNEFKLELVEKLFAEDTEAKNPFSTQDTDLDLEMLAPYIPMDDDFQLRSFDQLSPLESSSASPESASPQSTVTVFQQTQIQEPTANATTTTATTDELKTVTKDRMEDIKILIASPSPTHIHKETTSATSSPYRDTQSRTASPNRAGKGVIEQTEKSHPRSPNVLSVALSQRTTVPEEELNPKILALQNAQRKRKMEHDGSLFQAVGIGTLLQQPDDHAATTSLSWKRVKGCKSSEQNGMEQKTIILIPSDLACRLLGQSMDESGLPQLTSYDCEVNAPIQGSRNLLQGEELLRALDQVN
In short: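 HepG2 cells transiently transfected with multiple cis-regulated reporter transcription units measure endogenous transcription factor activity. After 24 h exposure, reporter mRNA is quantified by RT-PCR with 6-FAM labelling, HpaI digestion and capillary electrophoresis. Bidirectional fitting against DMSO.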

[6] = target: Hepatocyte nuclear factor 6 (Homo sapiens) (UniProt Q9UBC0); assay: ATG_HNF6_CIS: Attagene CIS-FACTORIAL HepG2 Assay for human Hepatocyte Nuclear Factor 6 (HNF6) (AID 2282952); settings: HepG2 Attagene cis-factorial HNF6 reporter transcription; actives raise or lower the signal
Hepatocyte nuclear factor 6 (Homo sapiens), sequence (Q9UBC0 whole entry, looked up, the tested form may be a part): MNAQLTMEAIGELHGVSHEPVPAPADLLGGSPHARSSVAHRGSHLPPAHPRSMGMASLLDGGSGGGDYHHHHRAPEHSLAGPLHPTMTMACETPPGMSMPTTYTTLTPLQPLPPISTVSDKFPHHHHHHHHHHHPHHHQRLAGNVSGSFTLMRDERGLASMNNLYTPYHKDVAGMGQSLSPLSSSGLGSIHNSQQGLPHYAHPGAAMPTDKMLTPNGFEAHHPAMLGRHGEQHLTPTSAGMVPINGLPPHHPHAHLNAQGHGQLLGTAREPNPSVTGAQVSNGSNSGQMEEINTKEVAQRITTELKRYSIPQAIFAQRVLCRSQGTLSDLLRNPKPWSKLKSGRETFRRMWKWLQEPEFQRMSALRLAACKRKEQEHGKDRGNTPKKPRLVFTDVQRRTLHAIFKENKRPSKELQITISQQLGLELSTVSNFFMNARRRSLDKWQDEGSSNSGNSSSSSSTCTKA
In short: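 First, HepG2 cells were transfected with the multiplexed cis reporter library and dosed with chemical for 24 h. Next, RNA was reverse-transcribed, PCR-amplified and fluorescently labelled. Finally, HpaI-digested fragments were read by capillary electrophoresis.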

[7] = target: Heat shock factor protein 1 (Homo sapiens) (UniProt Q00613); assay: ATG_HSE_CIS: Attagene CIS-FACTORIAL HepG2 Assay for human Heat Shock Transcription Factor 1 (HSE) (AID 2282953); settings: HepG2 HSE cis-reporter, Attagene RNA transcription; actives raise or lower the signal
Heat shock factor protein 1 (Homo sapiens), sequence (Q00613 whole entry, looked up): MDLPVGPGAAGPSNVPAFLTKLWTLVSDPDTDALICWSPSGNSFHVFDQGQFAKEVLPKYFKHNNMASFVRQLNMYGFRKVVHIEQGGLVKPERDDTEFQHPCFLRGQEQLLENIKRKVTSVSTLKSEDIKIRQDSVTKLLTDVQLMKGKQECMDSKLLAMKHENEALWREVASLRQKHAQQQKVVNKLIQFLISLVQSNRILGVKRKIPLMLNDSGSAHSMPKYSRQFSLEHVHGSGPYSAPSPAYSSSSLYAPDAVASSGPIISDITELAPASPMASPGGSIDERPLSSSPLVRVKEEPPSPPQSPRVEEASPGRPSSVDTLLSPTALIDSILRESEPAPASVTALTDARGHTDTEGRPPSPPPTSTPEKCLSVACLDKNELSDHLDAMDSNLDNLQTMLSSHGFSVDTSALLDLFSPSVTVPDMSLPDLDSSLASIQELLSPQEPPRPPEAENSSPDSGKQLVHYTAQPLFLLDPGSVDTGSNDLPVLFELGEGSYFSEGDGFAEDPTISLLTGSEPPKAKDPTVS
In short: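 HepG2 cells transfected with cis-promoter reporter units sensing endogenous transcription factor activity; reporter mRNA quantified 24 h post-dose by RT-PCR and capillary electrophoresis of 6-FAM-labelled products. Bidirectional fitting against DMSO.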

[8] = target: Paired box protein Pax-6 (Homo sapiens) (UniProt P26367); assay: ATG_Pax6_CIS: Attagene CIS-FACTORIAL HepG2 Assay for human Paired Box 6 (PAX6) (AID 2282956); settings: HepG2 CIS-FACTORIAL PAX6 reporter transcription, RNA readout; actives raise or lower the signal
Paired box protein Pax-6 (Homo sapiens), sequence (P26367 whole entry, looked up): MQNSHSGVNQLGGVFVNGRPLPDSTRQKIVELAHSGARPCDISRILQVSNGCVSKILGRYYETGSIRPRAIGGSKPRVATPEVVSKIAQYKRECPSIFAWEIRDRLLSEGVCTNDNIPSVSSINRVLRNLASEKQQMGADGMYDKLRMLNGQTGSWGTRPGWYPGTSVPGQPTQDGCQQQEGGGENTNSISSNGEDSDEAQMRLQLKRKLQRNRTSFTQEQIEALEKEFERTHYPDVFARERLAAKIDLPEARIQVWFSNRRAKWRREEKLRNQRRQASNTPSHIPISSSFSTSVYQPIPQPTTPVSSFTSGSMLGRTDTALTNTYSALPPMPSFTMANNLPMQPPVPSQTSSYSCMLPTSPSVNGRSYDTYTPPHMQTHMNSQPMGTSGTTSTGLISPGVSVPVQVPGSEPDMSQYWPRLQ
In short: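 Fluorescent RT-PCR products separated by capillary electrophoresis report PAX6-linked promoter mRNA in HepG2 cells 24 h post-dose. Curves fitted bidirectionally, DMSO as negative control.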

[9] = ATG_PPRE_CIS: Attagene CIS-FACTORIAL HepG2 Assay for human Peroxisome Proliferator-activated Response Element (PPRE) (AID 2282958); settings: HepG2 PPRE cis-element reporter, Attagene transcription factor profiling; actives raise or lower the signal
In short: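 HepG2 cells are transiently transfected with multiplexed cis-promoter reporter units to report endogenous PPAR activity. After 24 h dosing, reporter mRNA is read by RT-PCR and capillary electrophoresis. Fitting is bidirectional against DMSO.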

[10] = ATG_Sox_CIS: Attagene CIS-FACTORIAL HepG2 Assay for human SRY-box transcription factor (SOX) (AID 2282960); settings: HepG2 Attagene cis-factorial SOX reporter, mRNA; actives raise or lower the signal
In short: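 HepG2 cells transiently transfected with multiple cis-regulated reporter units, then dosed for 24 h. Reporter mRNA quantified by RT-PCR, fluorescent labelling, HpaI digestion and capillary electrophoresis; bidirectional fit versus DMSO.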

[11] = target: Transcription factor Sp1 (Homo sapiens) (UniProt P08047); assay: ATG_Sp1_CIS: Attagene CIS-FACTORIAL HepG2 Assay for human Specificity Protein 1 (Sp1) (AID 2282961); settings: HepG2 Sp1 cis-reporter transcription, actives raise or lower the signal
Transcription factor Sp1 (Homo sapiens), sequence (P08047 whole entry, looked up): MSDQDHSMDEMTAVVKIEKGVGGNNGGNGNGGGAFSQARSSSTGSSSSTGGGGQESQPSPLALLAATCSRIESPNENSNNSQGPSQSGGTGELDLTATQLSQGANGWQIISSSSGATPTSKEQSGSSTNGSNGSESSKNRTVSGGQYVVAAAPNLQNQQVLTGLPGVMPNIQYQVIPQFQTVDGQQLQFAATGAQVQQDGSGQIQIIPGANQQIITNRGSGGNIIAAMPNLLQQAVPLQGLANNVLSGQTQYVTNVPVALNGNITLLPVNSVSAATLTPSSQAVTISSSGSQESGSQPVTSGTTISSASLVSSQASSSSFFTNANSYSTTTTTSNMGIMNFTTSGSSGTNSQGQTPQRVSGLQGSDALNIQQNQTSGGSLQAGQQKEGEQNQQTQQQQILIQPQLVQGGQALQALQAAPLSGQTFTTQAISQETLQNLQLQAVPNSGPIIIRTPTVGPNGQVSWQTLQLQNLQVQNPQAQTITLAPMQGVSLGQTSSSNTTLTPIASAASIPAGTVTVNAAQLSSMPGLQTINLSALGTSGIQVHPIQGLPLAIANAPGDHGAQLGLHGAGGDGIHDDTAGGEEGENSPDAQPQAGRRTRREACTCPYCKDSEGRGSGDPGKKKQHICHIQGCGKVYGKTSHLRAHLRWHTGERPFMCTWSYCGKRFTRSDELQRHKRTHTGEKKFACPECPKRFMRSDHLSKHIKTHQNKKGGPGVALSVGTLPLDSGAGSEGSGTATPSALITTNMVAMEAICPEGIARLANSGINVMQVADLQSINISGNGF
In short: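 HepG2 cells transiently transfected with multiplexed cis-regulated reporter constructs, chemical exposure 24 h. Reporter mRNA quantified by RT-PCR with capillary electrophoresis; bidirectional fit relative to DMSO.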

[12] = ATG_SREBP_CIS: Attagene CIS-FACTORIAL HepG2 Assay for human Sterol Regulatory Element Binding (SREBP) (AID 2282962); settings: HepG2 Attagene cis-factorial SREBP reporter, mRNA; actives raise or lower the signal
In short: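 Endogenous factor activity is measured in HepG2 through multiplexed reporter units under cis-element control. Following a 24 h incubation, reporter transcripts are reverse-transcribed, PCR-amplified and sized by capillary electrophoresis; activity is fitted in both directions relative to DMSO.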

[13] = target: Signal transducer and activator of transcription 3 (Homo sapiens) (UniProt P40763); assay: ATG_STAT3_CIS: Attagene CIS-FACTORIAL HepG2 Assay for human Signal Transducer and Activator of Transcription 3 (STAT3) (AID 2282963); settings: HepG2, Attagene cis-factorial STAT3 reporter transcription; actives raise or lower the signal
Signal transducer and activator of transcription 3 (Homo sapiens), sequence (P40763 whole entry, looked up, the tested form may be a part): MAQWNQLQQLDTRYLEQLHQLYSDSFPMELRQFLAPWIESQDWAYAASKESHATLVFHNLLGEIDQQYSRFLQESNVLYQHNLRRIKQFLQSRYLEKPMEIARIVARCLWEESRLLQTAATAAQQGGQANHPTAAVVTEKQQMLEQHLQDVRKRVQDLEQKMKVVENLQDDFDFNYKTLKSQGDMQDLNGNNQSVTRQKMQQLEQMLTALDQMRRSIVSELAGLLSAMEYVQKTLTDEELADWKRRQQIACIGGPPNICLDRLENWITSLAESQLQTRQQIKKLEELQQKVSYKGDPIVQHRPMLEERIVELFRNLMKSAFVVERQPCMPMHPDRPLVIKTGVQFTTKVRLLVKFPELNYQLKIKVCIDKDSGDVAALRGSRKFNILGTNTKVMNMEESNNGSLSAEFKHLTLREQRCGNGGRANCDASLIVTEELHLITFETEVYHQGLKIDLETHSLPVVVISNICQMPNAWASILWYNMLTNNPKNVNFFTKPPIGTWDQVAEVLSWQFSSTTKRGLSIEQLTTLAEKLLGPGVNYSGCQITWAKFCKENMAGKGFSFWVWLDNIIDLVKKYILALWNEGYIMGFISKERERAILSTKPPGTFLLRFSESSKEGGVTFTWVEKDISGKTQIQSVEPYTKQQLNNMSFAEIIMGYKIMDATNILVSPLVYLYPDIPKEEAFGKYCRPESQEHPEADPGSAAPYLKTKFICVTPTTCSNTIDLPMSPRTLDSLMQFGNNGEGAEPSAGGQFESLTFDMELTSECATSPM
In short: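 Readout: fluorescent reporter mRNA fragments resolved by capillary electrophoresis. Setup: HepG2 transfected with MRTUs reporting endogenous transcription-factor activity, dosed 24 h. Gain or loss of signal fitted bidirectionally against DMSO control.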

[14] = ATG_TA_CIS: Attagene CIS-FACTORIAL HepG2 Assay for human TA Basal Promoter (AID 2282964); settings: HepG2 Attagene CIS-factorial TA basal promoter reporter; actives raise or lower the signal
In short: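 HepG2 cells transiently transfected with multiple reporter units under cis promoter elements, reporting endogenous transcription factor activity; this endpoint tracks the TA basal promoter as background control. Reporter mRNA after 24 h dosing measured by RT-PCR/capillary electrophoresis; bidirectional fits versus DMSO.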

[15] = ATG_MRE_CIS: Attagene CIS-FACTORIAL HepG2 Assay for human Metal Responsive Element (MRE) (AID 2282954); settings: HepG2 MRE cis-reporter transcription, Attagene multiplex; actives raise or lower the signal
In short: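 RT-PCR/capillary electrophoresis readout of reporter mRNA, 24 h post-dosing, in HepG2 cells transfected with multiplexed cis-regulated reporter constructs. Gain or loss of signal fitted bidirectionally against DMSO baseline.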

[16] = ATG_PXRE_CIS: Attagene CIS-FACTORIAL HepG2 Assay for human Pregnane X Receptor Element (PXRE) (AID 2282957); settings: HepG2 Attagene CIS-FACTORIAL PXRE reporter, mRNA; actives raise or lower the signal
In short: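 After a 24 h chemical incubation, total RNA from transfected HepG2 cells was reverse-transcribed and reporter cDNA amplified, FAM-labeled, HpaI-digested and sized by capillary electrophoresis. DMSO served as baseline for bidirectional curve fitting.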

[17] = ATG_PBREM_CIS: Attagene CIS-FACTORIAL HepG2 Assay for human Phenobarbital-responsive Enhancer Module (PBREM) (AID 2282955); settings: HepG2 PBREM cis-reporter, Attagene multiplexed transcription; actives raise or lower the signal
In short: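 HepG2 cells transiently transfected with multiple cis-regulated reporter units measure endogenous transcription factor activity; 24 h compound exposure. Reporter mRNA quantified by RT-PCR, fluorescent labelling, HpaI digestion and capillary electrophoresis; bidirectional fit versus DMSO.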

[18] = ATG_RORE_CIS: Attagene CIS-FACTORIAL HepG2 Assay for human RAR-related Orphan Receptor Element (RORE) (AID 2282959); settings: HepG2 Attagene cis-factorial RORE reporter, mRNA; actives raise or lower the signal
In short: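 HepG2 cells carrying transiently transfected cis-regulated reporter units; RORE-driven reporter mRNA quantified 24 h post-dosing by RT-PCR, 6-FAM primer extension, HpaI digestion and capillary electrophoresis. Bidirectional fit versus DMSO.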

Measured: AC50

O=C(O)c1cccc(Cl)n1
not listed: [15] | [16] | [17] | [18]
inactive: all other assays above

C=CC(=O)OCCCCCC
active: [16] 59.6 µM
not listed: [9] | [17] | [18]
inactive: all other assays above

C=CCCCCCCCCC(=O)OCC
not listed: [15] | [16]
inactive: all other assays above

CCOC(=O)CCCCCCCCC(=O)OCC
not listed: [8] | [9]
inactive: all other assays above

O=C(O)c1ccccc1O
not listed: [9] | [14] | [16]
inactive: all other assays above

C=C(C)C(=O)OCCN(C)C
not listed: [7]
inactive: all other assays above

CCCCCC#CC(=O)OC
not listed: [12] | [16]
inactive: all other assays above

CC(=O)OC/C=C(C)/C=C/C=C(C)/C=C/C1=C(C)CCCC1(C)C
active: [1] 159 µM | [2] 72.8 µM | [7] 155 µM | [15] 100 µM | [10] 138 µM | [11] 172 µM | [12] 100 µM
not listed: [8] | [16] | [17]
inactive: all other assays above

CN(C)C
not listed: [9] | [18]
inactive: all other assays above

N#CCCNCCC#N
not listed: [17]
inactive: all other assays above

CC(C)C(=O)c1ccccc1
not listed: [15] | [16] | [17]
inactive: all other assays above

CCC(C)COC(=O)CC(C)C (stereo not given)
not listed: [8] | [12] | [17]
inactive: all other assays above

CCNC(=S)NCC
not listed: [15]
inactive: all other assays above

c1ccc(Sc2ccccc2)cc1
active: [16] 62.7 µM
not listed: [9] | [17]
inactive: all other assays above

[O-]/[N+](=N\O)c1ccccc1
active: [16] 26.6 µM
not listed: [7] | [18]
inactive: all other assays above

Nc1ccn([C@H]2CC[C@@H](CO)O2)c(=O)n1
not listed: [5] | [8] | [17]
inactive: all other assays above

NC(=O)NC(N)=O
not listed: [2] | [3] | [12]
inactive: all other assays above

CCCCCC1C(=O)CCC1CC(=O)OC (stereo not given)
not listed: [7] | [17] | [18]
inactive: all other assays above

N#CCCCC(C#N)CCC#N (stereo not given)
not listed: [7] | [15] | [17]
inactive: all other assays above

NCCN1CCNCC1
not listed: [2] | [12] | [17]
inactive: all other assays above

C[N+](C)(C)CCO
not listed: [5] | [7] | [15] | [16]
inactive: all other assays above

CC(=O)OC(C)(C)C
not listed: [3] | [12] | [17]
inactive: all other assays above

CC1=CCC(C(C)C)=CC1
active: [3] 69.4 µM
not listed: [7] | [9] | [14] | [18]
inactive: all other assays above

CCC(CC)CO
not listed: [3] | [12]
inactive: all other assays above

— PubChem BioAssay (EPA / NIEHS)
